Source: PubChem BioAssay AID2023 (NMMLSC, 2009)
In all, about 320,000 compounds went through this assay and about 1,100 (0.34%) were called active. Shown is part of a subset that was picked to be rich in actives. Values without a mark were called inactive.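 Rule for the calls: active = GFP response vs DMSO above a set limit, about the screen mean plus 3 SD (cut at about 150% in these data); inconclusive = under 70 cell events counted for the yeast strain; inactive = the rest.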

Assay: TOR pathway LAP4-GFP level changes – S. cerevisiae, multiplex flow cytometry, MLPCN library, primary screen (AID 2023)
Details: 3 h, at 10 µM, active compounds read high, median GFP as percent of DMSO wells

Row | Compound | GFP response vs DMSO
1 | CNS(=O)(=O)c1cccc(C(=O)OCCCC(=O)c2ccccc2)c1 | 100%
2 | O=c1[nH]c2ccccc2n2c(-c3ccccc3)nnc12 | 87.9%
3 | COc1cc(OC)cc(C(=O)NCC(=O)OCc2csc(-c3ccccc3)n2)c1 | 101%
4 | CCOC(=O)Cn1c(=O)oc2cc(S(=O)(=O)N(C)Cc3ccco3)ccc21 | 107%
5 | CN(c1ccccc1)S(=O)(=O)c1cc(C(=O)N2CCN(c3ncccn3)CC2)ccc1Cl | 91.2%
6 | O=C(O[C@@H]1[C@H](Cc2ccccc2)NS(=O)(=O)[C@H]2C[C@@H]3C=C[C@]12O3)c1ccccc1Br | 97.1%
7 | CN(c1cccc(NC(=O)Nc2ccc(Cl)cc2)c1)S(C)(=O)=O | 107%
8 | CCCCNc1c(-c2cccc(Sc3ccc(OC)cc3)c2)nc2ccccn12 | 151% (active)
9 | CC(C(=O)Nc1ccccc1-c1ccccc1)N1CCOCC1 (configuration not stated) | 100%
10 | OC(CNCCc1ccc(Cl)cc1Cl)COc1ccccc1 (configuration not stated) | 93.6%
11 | CC1CC2=C(CC1/C=N/NC(N)=S)C(C)(C)CCC2 (configuration not stated) | 154% (active)
12 | CCC(=O)N1CCC(C(N)=O)(N2CCCCC2)CC1 | 95.6%
13 | CC1(C)CC(=O)C2=C(C1)N=C1SCCC(=O)N1C2c1ccc(C(F)(F)F)cc1 (configuration not stated) | 98.2%
14 | O=C(c1ccccc1)c1ccc(C(=O)N2CCN(c3ccccc3)CC2)cc1 | 78.1%
15 | CCc1nnc(SCc2cccc(F)c2)nc1CC | 152% (active)
16 | C=CCC1(CC=C)CCCN1C(=O)CC1C(=O)NCCN1Cc1ccccc1OC (configuration not stated) | 93%
17 | Cc1ccc(-c2nn(C(C)(C)C)c3ncnc(N)c23)cc1 | 190% (active)
18 | COc1ccc(Nc2ccc([N+](=O)[O-])cn2)cn1 | 89.6%
19 | CCc1ccc(C2C(C#N)=C(N)Oc3n[nH]c(CC(=O)OC)c32)cc1 (configuration not stated) | 99.1%
20 | Oc1cccc(/C=N/Nc2ccc(Cl)nn2)c1O | 89.6%
21 | Cc1ccc(C(C[N+](=O)[O-])c2c(C)cc3ccccn23)cc1 (configuration not stated) | 97.5%
22 | COc1ccc(S(=O)(=O)N2CCN(CC(=O)N3CCOCC3)CC2)cc1OC | 95%
23 | Cc1cccc(C)c1NC(=O)C(Cl)C(=O)c1ccccc1 (configuration not stated) | 269% (active)
24 | CCS(=O)(=O)c1cc([N+](=O)[O-])c(Sc2ccccc2N)s1 | 100%
25 | O=C1CCN(CCCc2ccccc2)CCN1CCO | 109%
26 | Cc1[nH][nH]c(=O)c1C(c1ccc(-c2ccc(Cl)cc2)o1)c1c(C)[nH][nH]c1=O | 184% (active)

Row | Compound | GFP response vs DMSO
27 | Cn1c(SCC(=O)Nc2cccc(NC(=O)c3cccs3)c2)nnc1-c1ccncc1 | 94.8%
28 | CCn1c(=O)c([N+](=O)[O-])c(NCc2ccc3c(c2)OCO3)c2ccccc21 | 101%
29 | Oc1c(CN2CCN(c3ccc(F)cc3)CC2)cc(Cl)c2cccnc12 | 203% (active)
30 | CCOC(=O)CCC(=O)OCC(=O)NC(C)C1CC2CCC1C2 (configuration not stated) | 100%
31 | CCCn1nc(C(=O)NNC(=O)CSCC(=O)Nc2cc(C)on2)c2ccccc2c1=O | 91.7%
32 | O=C(NCCS(=O)(=O)c1ccc(Br)cc1)c1ccccc1Cl | 102%
33 | CCOC(=O)/C=c1\s/c(=C\c2ccc(C#N)cc2)c(=O)n1CC(=O)Nc1cccc(C)c1C | 96.9%
34 | O=C(Nc1cccc(Cl)c1Cl)c1ccccc1NC(=O)C1CC=CCC1C(=O)O (configuration not stated) | 67.7%
35 | CC(NC(=O)C1CCCN(S(=O)(=O)c2ccc(-n3cnnn3)cc2)C1)c1ccc(F)cc1 (configuration not stated) | 83.4%
36 | CCn1c(SCCC(C)C)nnc1-c1c[nH]c2ccccc12 | 169% (active)
37 | CCCc1[nH]nc2c1C(c1ccc(Br)s1)C(C#N)=C(N)O2 (configuration not stated) | 152% (active)
38 | FC(F)(F)c1cnc(Oc2ccccc2-c2nnc(-c3ccc(Cl)cc3)o2)c(Cl)c1 | 96.3%
39 | O=C(Nc1ccccc1)c1nnsc1S(=O)(=O)c1ccc(Cl)cc1 | 187% (active)
40 | O=C(Nc1nnc(-c2ccc(Cl)cc2)o1)c1ccccc1Br | 159% (active)
41 | Brc1ccc(Nc2c3c(nc4ncnn24)CCC3)cc1 | 103%
42 | COc1ccc(-n2nc(C(=O)NCC(=O)N3CCCCCC3)c3ccccc3c2=O)cc1Cl | 112%
43 | NC(=O)c1ccccc1N=Cc1ccc2ccccc2c1 | 88.2%
44 | Cc1nc([N+](=O)[O-])nn1C12CC3CC(CC(Br)(C3)C1)C2 | 109%
45 | CC(C)CC1(C)NC(=O)N(CC(=O)Nc2ccc3c(c2)OCCO3)C1=O (configuration not stated) | 95.9%
46 | Cc1ccn(-c2cccc(-n3ccc(C)n3)n2)n1 | 100%
47 | CCC(=C/c1sc2ccc3ccccc3c2[n+]1C)/C=C1\Sc2ccc3ccccc3c2N1C | 283% (active)
48 | C#CCOCCOCCOCCNc1nc(N2CCN(C(=O)CCCCCCCCCCNC(=O)[C@H](CCCCN)n3cc(C)nn3)CC2)nc(N2CCN(C(=O)CCCCCCCCCCNC(=O)[C@H](CO)n3cc(CCCSC)nn3)CC2)n1 | 155% (active)
49 | Cc1cc(=O)n2nc(N3CCCC(C(=O)NCc4cccc(Cl)c4)C3)sc2n1 (configuration not stated) | 92.2%
50 | COc1cccc(NC(=O)COc2cccnc2[N+](=O)[O-])c1 | 94.7%
51 | Cc1cc2ccccc2n1CCNC(=O)COc1ccc2ccccc2c1 | 112%
52 | Cc1cccc(NC(=O)c2ccc([N+](=O)[O-])o2)c1 | 151% (active)

Row | Compound | GFP response vs DMSO
53 | S=C(NCc1ccco1)NCc1ccccc1Cl | 85.2%
54 | COc1cccc(C(=O)c2cc3ccc(O)cc3oc2=O)c1 | 121%
55 | Cc1cccc(C)c1N1CCN(S(=O)(=O)N2CCOCC2)CC1 | 110%
56 | O=C(O)C1OC(C(=O)O)C2C1C(F)(F)C2(F)F (configuration not stated) | 99.4%
57 | Cc1ccc(-c2nn(-c3ccccc3)cc2C(=O)NC2CCC(O)CC2)cc1 (configuration not stated) | 94.9%
58 | O=C(NCCc1csc(-c2ccccc2)n1)c1ccccc1F | 120%
59 | COc1ccc(OCc2cc(C(=O)N3CCCC3)no2)c2ccccc12 | 85.3%
60 | COc1ccc(N(CC(=O)NCC2CCCO2)C(=O)CCC(=O)Nc2nccs2)c(OC)c1 (configuration not stated) | 91.8%
61 | Cc1ccc(S(=O)(=O)N2CCC(C)CC2)cc1C(=O)NCc1ccccn1 | 99.2%
62 | COC(=O)c1cn(CC(=O)NCc2cccs2)c2ccccc12 | 95%
63 | CCCCCCSc1ccc(-c2nc3ccc(Cl)cn3c2NCc2ccccc2)cc1 | 99.4%
64 | Cc1ccc(S(=O)(=O)N(C)C)cc1NC(=O)c1ccc(-n2cncn2)c([N+](=O)[O-])c1 | 98%
65 | COc1cc(C(=S)N2CCOCC2)cc(OC)c1OC(=O)c1ccc([N+](=O)[O-])cc1[N+](=O)[O-] | 91.2%
66 | CCCn1nc(C(=O)NNC(=O)CCOc2ccccc2OCC)c2ccccc2c1=O | 217% (active)
67 | O=C(Nc1ccc(Br)cn1)c1ccc([N+](=O)[O-])o1 | 105%
68 | S=C1SCN(CCN2CCOCC2)CN1Cc1ccccc1 | 111%
69 | O=C(NCCc1ccccc1Cl)C1CCC(=O)N(CCCc2ccccc2)C1 (configuration not stated) | 87.4%
70 | O=C(c1ccc(N2CCOCC2)c([N+](=O)[O-])c1)N1CCN(c2ccccc2F)CC1 | 96%
71 | COc1ccc(C)cc1NC(=O)CN(C)S(=O)(=O)c1ccc2c(c1)n(C)c(=O)c(=O)n2C | 94.1%
72 | COc1cccc(NC(=O)C2CCCN(c3ncnc4c3nc3n4CCCCC3)C2)c1 (configuration not stated) | 94.5%
73 | CCN1/C(=C\c2ccc3ccccc3[n+]2CC)Sc2cc(C)ccc21 | 501% [may fluoresce green] (active)
74 | Clc1ccccc1CSc1nnc(-c2ccco2)c(-c2ccco2)n1 | 186% (active)
75 | Cc1ccc2nsnc2c1NC(=O)c1ccccc1[N+](=O)[O-] | 93.2%
76 | Cc1ccc(SC(CC(=O)c2ccc(C(C)(C)C)cc2)C(=O)O)cc1 (configuration not stated) | 170% (active)
77 | CCC(C)n1[nH]c(=O)cc1N (configuration not stated) | 92.7%
78 | CC(=O)c1c(C)n([O-])c2ccccc2[n+]1=O | 99.9%

Row | Compound | GFP response vs DMSO
79 | CN(C)S(=O)(=O)c1cc(C(=O)Nc2ccn(C)n2)c(Cl)cc1Cl | 6410% [may fluoresce green] (active)
80 | COC(=O)C[n+]1cccc2ccccc21 | 212% (active)
81 | COC(=O)Cn1cc(/C=C/[N+](=O)[O-])c2ccccc21 | 164% (active)
82 | COc1ccc(C(=O)NC(=S)NNC(=O)c2c(-c3ccccc3)noc2C)cc1 | 102%
83 | CCOC(=O)c1ccccc1NC(=S)N1CCC(C(N)=O)CC1 | 111%
84 | Cc1ccc2nc(SC(C)C(=O)NCc3ccco3)[nH]c2c1 (configuration not stated) | 111%
85 | Cc1cccc(NS(=O)(=O)c2ccc(C(=O)NCC(C)(C)N3CCOCC3)cc2)c1C | 103%
86 | COc1ccccc1CNC(=O)CNC(=O)c1cn(-c2ccccc2OC)c(=O)c2ccccc12 | 95.4%
87 | COc1ccc(C)cc1NC(=O)CSc1cccc[n+]1[O-] | 99.3%
88 | COc1cccc(CCNC(=O)c2cccc(NC(=O)C3=C(C)OCCS3)c2)c1 | 93.6%
89 | O=C(Nc1ccc(Cl)cc1)c1cccc(OC(=S)N2CCOCC2)c1 | 65.6%
90 | CCC1Sc2ccc(S(=O)(=O)CCC(=O)NCc3cccs3)cc2NC1=O (configuration not stated) | 106%
91 | O=C1CCC/C=C\C[C@@H](CC(=O)N(CCO)Cc2ccccc2)C(=O)NCCO1 | 85.9%
92 | Cc1ccc2nc(C)cc(N/N=C/c3ccc(F)cc3)c2c1 | 103%
93 | CC(C)(C)OC(=O)C[C@@H]1C/C=C\C[C@@H](CC(=O)N[C@H](CO)Cc2ccccc2)C(=O)NC[C@@H](c2ccccc2)OC1=O | 83%
94 | O=C(CCC(=O)OCc1cccc(C(=O)Oc2ccccc2)c1)Nc1cccc2ccccc12 | 104%
95 | Cc1nnsc1C(=O)N/N=C/c1ccccc1Cl | 106%
96 | O=C1C=CC(=O)N1c1ccc(N2CCCCC2)cc1 | 179% (active)
97 | COC(=O)Cc1cnc(NC(=O)CSc2nc(C(C)C)cc(=O)[nH]2)s1 | 114%
98 | CN/C(=C\[N+](=O)[O-])NCCSCc1csc(CN(C)C)n1 | 95.9%
99 | O=C(Cc1ccccc1)NC(=S)Nc1ccc(N2CCCCC2)cc1 | 111%
100 | Oc1ccc(Br)cc1/C=N/Nc1ccccn1 | 287% (active)
101 | Cc1cccc[n+]1CC(=O)c1ccccc1 | 91.6%
102 | Cc1ccc(CSCC(N)C(=O)O)cc1 (configuration not stated) | 97%
